From PubChem BioAssay (NCI)
About 79,000 compounds went through this panel and 15% of them were active in at least one assay; those are over-represented in the sample as a whole. A number with no mark means an inactive call. Activity calls are given as the source filed them. No stated cut-off is given here; in the data, active means growth inhibition above about 70%; inactive means the rest.

Experiments:
[1] = NCI Yeast Anticancer Drug Screen. Data for the rad50 strain (AID 155);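 further: 0% = growth of vehicle-only cultures of the same strain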; details: S. cerevisiae rad50 strain growth inhibition, active compounds read high
How it was run: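 Relative growth inhibition (compound vs vehicle) was measured in yeast with a defined repair-gene alteration.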

[2] = NCI Yeast Anticancer Drug Screen. Data for the mec2-1 strain (AID 157); details: S. cerevisiae mec2-1 strain, active compounds read high
How it was run: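 Strain: mec2-1 (DNA repair/cell cycle alteration). Compound exposure, then growth measured; inhibition expressed relative to vehicle.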

[3] = NCI Yeast Anticancer Drug Screen. Data for the sgs1 mgt1 strain (AID 161);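 further: 0% = growth of cultures given vehicle only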; details: S. cerevisiae sgs1 mgt1 strain, active compounds read high
How it was run: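 Mutant yeast exposed to compound; growth scored against vehicle-only wells.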

[4] = NCI Yeast Anticancer Drug Screen. Data for the cln2 rad14 strain (AID 165);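 further: 0% = growth equal to vehicle treated cultures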; details: S. cerevisiae cln2 rad14 strain, active compounds read high
How it was run: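 Compounds are applied to the cln2 rad14 yeast strain, and growth is then compared with that of vehicle-treated cultures to give inhibition.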

[5] = NCI Yeast Anticancer Drug Screen. Data for the bub3 strain (AID 167); details: S. cerevisiae bub3 mutant strain, active compounds read high
How it was run: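 Screening used yeast with an engineered genetic alteration affecting cell cycle control. Compound-exposed cultures were compared with vehicle cultures, and reduced growth was taken as inhibition.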

[6] = NCI Yeast Anticancer Drug Screen. Data for the mlh1 rad18 strain (AID 175); details: S. cerevisiae mlh1 rad18 strain growth inhibition, active compounds read high
How it was run: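 Read-out is yeast growth inhibition, calculated against vehicle-only controls. The compound was applied to a strain engineered with DNA damage repair alterations.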

[7] = at 5.0 µM (retest, dose inferred, filed as 0.5)
[8] = at 50.0 µM (retest, dose inferred, filed as 5.0)

Compound	growth inhibition [1, 7]	growth inhibition [1, 8]	growth inhibition ([1]; at 50.0 µM)	growth inhibition [2, 7]	growth inhibition [2, 8]	growth inhibition ([2]; at 50.0 µM)	growth inhibition [3, 7]	growth inhibition [3, 8]	growth inhibition ([3]; at 50.0 µM)	growth inhibition [4, 7]	growth inhibition [4, 8]	growth inhibition ([4]; at 50.0 µM)	growth inhibition [5, 7]	growth inhibition [5, 8]	growth inhibition ([5]; at 50.0 µM)	growth inhibition [6, 7]	growth inhibition [6, 8]	growth inhibition ([6]; at 50.0 µM)
O=C1C=CC(=O)N1c1ccc2c(c1)Cc1cc(Cl)ccc1-2	-48%	92% (active)	13.6%	8%	96% (active)	78.3% (active)	-5%	93% (active)	79.2% (active)	-3%	27%	-72%	11%	82% (active)	72.3% (active)	26%	97% (active)	68.9%
O=C(N/C(=C\c1ccc(Oc2ccc(Cl)c(Cl)c2)cc1)c1nc2ccccc2[nH]1)c1ccccc1	29%	97% (active)	97.8% (active)	10%	97% (active)	98.3% (active)	10%	97% (active)	98% (active)	13%	65%	95.6% (active)	15%	95% (active)	97.2% (active)	6%	89% (active)	98.2% (active)
CCOc1ccc(C(=O)CCN2CCOCC2)cc1	8%	40%	77.5% (active)	14%	27%	42.1%	20%	53%	57%	15%	59%	52.9%	14%	46%	46%	6%	35%	55.3%
CC(CN(C)C)C(/C=C/c1ccc(Cl)cc1)=N\NC(=O)c1ccccc1 (configuration not stated)	3%	15%	17.6%	2%	12%	-4.45%	1%	-3%	-15.3%	2%	6%	-1.65%	-3%	-10%	-11.9%	3%	-36%	27.2%
O=C1c2ccccc2C(=O)c2cc(S(=O)(=O)Cl)ccc21	68%	99% (active)	76.1% (active)	97% (active)	99% (active)	60.9%	94% (active)	98% (active)	69.2%	55%	99% (active)	-49.5%	98% (active)	99% (active)	72.5% (active)	59%	99% (active)	75.8% (active)
CCCCN(CC(O)c1ccc(Cl)cc1)c1ccccc1 (configuration not stated)	-1%	99% (active)	98.8% (active)	-2%	99% (active)	98.8% (active)	-6%	98% (active)	98.8% (active)	1%	93% (active)	98.5% (active)	1%	98% (active)	95% (active)	1%	99% (active)	96.7% (active)
Cc1ccc(NC2=CC(=O)C(NO)c3ccccc32)cc1 (configuration not stated)	14%	66%	38.6%	19%	66%	20.6%	16%	68%	35.6%	10%	40%	44.5%	21%	83% (active)	21.9%	13%	79% (active)	60.5%
CN(C)c1nc(N(C)C)sc(=O)n1	0%	91% (active)	85% (active)	-4%	28%	25.8%	2%	78% (active)	69%	8%	26%	1.5%	-10%	37%	-3.6%	9%	86% (active)	76.3% (active)
O=C1OC(=O)c2cc([N+](=O)[O-])cc3cccc1c23	3%	97% (active)	22.9%	13%	99% (active)	36.2%	3%	99% (active)	29.2%	22%	98% (active)	36.6%	21%	99% (active)	47.5%	8%	99% (active)	76.7% (active)
Cc1cc(C2CCCCC2)n(O)c(=O)c1	98% (active)	99% (active)	98.8% (active)	98% (active)	99% (active)	99.2% (active)	98% (active)	99% (active)	99.5% (active)	96% (active)	98% (active)	99.3% (active)	96% (active)	99% (active)	98.7% (active)	98% (active)	99% (active)	99.3% (active)
CCCC(C)C/C(C)=C\C(C)(C)C1CC(=O)N(CC)C1=O (configuration not stated)	-3%	90% (active)	20.3%	-1%	89% (active)	80.7% (active)	-3%	54%	72.7% (active)	4%	92% (active)	83.8% (active)	4%	95% (active)	70.9% (active)	-3%	98% (active)	60.9%
CC(=O)Oc1c(C2CCCCC2)cc([N+](=O)[O-])cc1[N+](=O)[O-]	96% (active)	99% (active)	99.5% (active)	91% (active)	99% (active)	99.7% (active)	98% (active)	99% (active)	99.5% (active)	79% (active)	99% (active)	98% (active)	85% (active)	99% (active)	99.5% (active)	97% (active)	98% (active)	99.6% (active)
CCCCCCCCCc1cc(=O)[nH]c(=S)[nH]1	17%	74% (active)	85.1% (active)	6%	72% (active)	77.7% (active)	25%	65%	79.3% (active)	-13%	58%	50.5%	8%	77% (active)	85.9% (active)	20%	84% (active)	86.8% (active)
COC(=O)CCN1c2ccccc2Sc2ccccc21	-14%	38%	48.8%	-23%	21%	23.1%	-13%	30%	47.5%	31%	42%	23.4%	16%	62%	12.1%	-15%	49%	64.7%
Oc1c(Cl)c(Cl)c(O)c2c1CCCC2	46%	98% (active)	99.3% (active)	67%	99% (active)	99.5% (active)	69%	99% (active)	99.2% (active)	14%	99% (active)	98.9% (active)	65%	98% (active)	99.5% (active)	78% (active)	99% (active)	99.4% (active)
Cc1cc(NC(=S)SCc2ccc(F)cc2)ccc1Br	49%	99% (active)	90.7% (active)	32%	100% (active)	92.8% (active)	58%	100% (active)	91.8% (active)	46%	99% (active)	90.7% (active)	56%	100% (active)	92.3% (active)	33%	98% (active)	91.4% (active)
C[C@]12CC[C@H](O)CC1=CC[C@@H]1C2CC[C@]2(C)C(=O)N(N)C(=O)CC12 (some centres not stated)	7%	92% (active)	83.7% (active)	-24%	91% (active)	88.3% (active)	16%	93% (active)	87.8% (active)	2%	92% (active)	88.4% (active)	16%	93% (active)	86.7% (active)	-11%	91% (active)	84.4% (active)
[O-]c1c2cc(-[n+]3c(-c4ccccc4)cc(-c4ccccc4)cc3-c3ccccc3)cc1CO[C@@H](c1ccccc1)[C@H](c1ccccc1)OCCOCCO[C@@H](c1ccccc1)[C@H](c1ccccc1)OC2	97% (active)	95% (active)	87.5% (active)	98% (active)	95% (active)	91.4% (active)	98% (active)	97% (active)	88.4% (active)	95% (active)	97% (active)	88.6% (active)	97% (active)	72% (active)	89% (active)	98% (active)	94% (active)	29.6%
O=C(c1ccccc1)c1ccc2c(c1Cl)C(=O)c1ccccc1C2=O	-6%	-1%	43%	-3%	-7%	43.8%	0%	0%	63.8%	14%	-16%	4%	-8%	-11%	80.5% (active)	1%	0%	65.2%
